Source: PubChem BioAssay (several laboratories)
Mcl1 Bid PPI = Mcl-1/Bid binding inhibitors, primary screen, biochemical, TR-FRET, 1536-well | hit rate 0.97% among 220,000 | inhibition, % at 21.7 µM | Induced myeloid leukemia cell differentiation protein Mcl-1 (Homo sapiens), Q07820 | TR-FRET Mcl-1/Bid-Dy647 peptide binding;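 active = compounds that cut the binding signal by more than half at the single screening dose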;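 note: His-tagged Mcl-1 with europium anti-His antibody binding Bid BH3 peptide; 0% = Mcl-1 plus peptide wells and 100% = peptide-only wells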
eIF4E-4G inh = eIF4E–eIF4G protein interaction inhibitors, primary screen, biochemical, uHTS, TR-FRET, eIF4GI fragment; TR-FRET eIF4E-eIF4GI(517-606) binding, 2 h; AID 782, 2007; Eukaryotic translation initiation factor 4E (Mus musculus) + Eukaryotic translation …; inhibition, % at 21.7 µM; hit rate 0.37% among 220,000;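 note: 0% = full FRET control wells and 100% = background wells lacking eIF4GI fragment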
Mcl-1 Bim block = inhibitors of Bim peptide binding to Mcl-1, primary screen, biochemical, bead-based flow cytometry, multiplex; Induced myeloid leukemia cell differentiation protein Mcl-1 (Homo sapiens), Q07820; Bim peptide-Mcl-1 binding; inhibition, % at 10 µM; hit rate 0.1% among 190,000; AID 1009, 2008; in the data active = inhibition above about 40%;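 note: 0% = no compound tracer wells and 100% = peptide blocker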
NCF1 inh = p47phox/p22phox peptide binding inhibitors, primary screen, biochemical, uHTS, NADPH oxidase regulatory subunit | Neutrophil cytosol factor 1 (Homo sapiens), P14598 | fluorescence polarization, 2 h | inhibition, % at 24.7 µM | hit rate 0.53% among 220,000 | AID 1274, 2008;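 note: 0% = p47phox with labelled peptide and 100% = labelled peptide alone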
Target sequence (P14598 whole entry, looked up): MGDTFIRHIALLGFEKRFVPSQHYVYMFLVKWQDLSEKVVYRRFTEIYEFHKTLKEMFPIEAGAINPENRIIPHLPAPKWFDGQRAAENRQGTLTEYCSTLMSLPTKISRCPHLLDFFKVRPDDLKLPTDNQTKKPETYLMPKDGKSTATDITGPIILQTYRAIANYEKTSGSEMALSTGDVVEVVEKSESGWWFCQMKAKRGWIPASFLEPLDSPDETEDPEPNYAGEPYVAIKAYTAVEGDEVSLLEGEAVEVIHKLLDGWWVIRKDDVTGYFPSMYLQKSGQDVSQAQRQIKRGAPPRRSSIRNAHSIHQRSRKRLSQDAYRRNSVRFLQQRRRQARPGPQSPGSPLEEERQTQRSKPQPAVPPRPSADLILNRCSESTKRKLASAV
14-3-3 Bad PPI = inhibitors of 14-3-3 zeta/Bad binding, primary screen, biochemical, TR-FRET, bovine 14-3-3 zeta; 14-3-3 protein zeta/delta (Bos taurus), P63103; TR-FRET 14-3-3zeta/Dy647-pBad peptide displacement, 1 h; inhibition, % at 21.7 µM; hit rate 0.71% among 220,000;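 active = inhibition above about 70%, limit read from the data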;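 note: 0% = full 14-3-3 plus peptide FRET controls and 100% = background without 14-3-3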
Target sequence (P63103 whole entry, looked up): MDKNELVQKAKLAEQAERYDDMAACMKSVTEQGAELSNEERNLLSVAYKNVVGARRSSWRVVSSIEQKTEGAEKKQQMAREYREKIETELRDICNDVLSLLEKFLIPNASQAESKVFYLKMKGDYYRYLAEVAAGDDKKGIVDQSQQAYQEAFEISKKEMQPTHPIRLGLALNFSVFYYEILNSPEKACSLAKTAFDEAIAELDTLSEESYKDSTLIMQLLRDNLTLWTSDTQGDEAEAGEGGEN
Mcl1 Noxa PPI = Mcl-1/Noxa binding inhibitors, primary screen, biochemical, TR-FRET, 1536-well | TR-FRET Mcl-1/Noxa peptide binding, 2 h | hit rate 1.5% among 220,000 | inhibition, % at 21.7 µM | Induced myeloid leukemia cell differentiation protein Mcl-1 (Homo sapiens), Q07820;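 active = compounds that cut the protein-peptide binding signal by more than 50% relative to plate controls in a single-dose test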;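 note: His-tagged Mcl-1 with rhodamine Noxa BH3 peptide and terbium anti-His antibody; 0% = Mcl-1 plus Noxa peptide wells and 100% = peptide-only wells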
An asterisk follows results filed as active; . = no result shown. Compounds with a hit are over-represented: about 3.4% of the library has one in this group of screens.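 Rule for the calls, unless noted: active = inhibition above about 30% (limit read from the data); inactive = the rest.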

SMILES | Mcl1 Bid PPI | eIF4E-4G inh | Mcl-1 Bim block | NCF1 inh | 14-3-3 Bad PPI | Mcl1 Noxa PPI
CNc1ccc(Br)cc(C(=O)/C=C/c2ccc(OC)cc2OC)c1=O | -2 | 12 | 22 | -18 | -12 | 76*
Cn1cnc([N+](=O)[O-])c1Sc1nc2ccccc2[nH]1 | 1 | 6 | . | -8 | 2 | 20
O=C(Nc1ccc2ccccc2c1)c1cn(-c2ccccc2)nc1-c1cccs1 | -13 | -11 | -2 | -48 | 3 | -34
CC(C)n1cc(/C(N)=N/O)c(=O)n(Cc2ccccc2)c1=O | -1 | 10 | . | 1 | -4 | 5
Cc1cc(NC(=O)CSc2nnc3ccccn23)no1 | -25 | 0 | -2 | -10 | -3 | 10
Cc1cc(C)cc(Oc2ccc(N)cc2)c1 | 12 | -1 | -2 | -8 | -5 | 38
COC(=O)c1cc(OC)c(OC)cc1NCC(=O)Nc1ccc(C)cc1 | 81* | 18 | -4 | 7 | -6 | 16
COc1nc(-c2ccccc2)cc(-c2ccc3c(c2)OCO3)c1C#N | 56* | 6 | . | -230 | -3 | 15
COc1ccc(/C=N/NC(=O)c2ccc(Cn3cc([N+](=O)[O-])cn3)o2)cc1O | -9 | 3 | 2 | -14 | -4 | 15
Cc1ccccc1NS(=O)(=O)c1ccc2[nH]cc(C(=O)N(C)Cc3ccco3)c(=O)c2c1 | 51* | 5 | -3 | -25 | 40 | 11
COc1c(Cl)cc(C(=O)NN)cc1Cl | -24 | 6 | -2 | -12 | -6 | 7
O=C1N/C(=N\N=C\c2cccs2)SC1Cc1ccc(Cl)c(Cl)c1 (stereo not given) | 17 | 4 | 3 | -7 | 1 | 4
CCOc1ccc(NC(=O)C2Cc3ccccc3CN2S(=O)(=O)CC)cc1 (stereo not given) | -24 | -2 | 1 | -10 | -19 | 4
CN1CCN(c2nc(-c3ccccc3)c3cc(Cl)ccc3n2)CC1 | -21 | -3 | -1 | -36 | -10 | 18
Oc1cccc(Nc2nc(NCC3CCCO3)c3ccccc3n2)c1 (stereo not given) | 9 | -1 | 0 | -10 | 63 | 58*
COc1cc(/C=N/NC(=O)c2ccoc2C)cc(OC)c1O | -63 | 2 | -4 | -10 | -8 | 57*
CN(C)c1ccc(/C=C/C=C2/SC(=S)N(c3ccccc3)C2=O)cc1 | -22 | -4 | 22 | 107* | -15 | -4
CCOc1ccc(CCN2C(=O)C(=O)N([C@H](CCCN(C)Cc3ccccc3)CNCc3ccccc3)C[C@@H]2C(C)C)cc1 | -40 | -3 | . | -9 | -1 | 4
Cc1ccc(NC(=O)COC(=O)Cn2cnc3ccccc32)cc1S(=O)(=O)N(C)C | 3 | 1 | -6 | -8 | 5 | 2
CCN(CC)CC(=O)Nc1cc(N(C)C)nc2ccccc12 | 37 | 1 | . | -2 | 58 | 48
O=C1c2ccccc2-c2nnc(-c3ccc(F)cc3)cc21 | 6 | 3 | -2 | 46* | -10 | 31
O=S1(=O)NC(=NCCc2ccccn2)c2ccccc21 | -7 | 0 | 0 | -3 | 1 | -10
C=CCOc1ccc(Br)cc1/C=C1/SC(=Nc2ccc(C(=O)O)cc2)NC1=O | -16 | 4 | -6 | -96 | 11 | 55*
CC(C)CCn1nnnc1C(c1ccc(F)cc1)N1CCN(C(=O)c2ccco2)CC1 (stereo not given) | -13 | 8 | 4 | -1 | 83* | 12
CC1CCCC(C)N1C(=C(Cl)Cl)C(=C1SCCS1)[N+](=O)[O-] (stereo not given) | -13 | -1 | -2 | -15 | -16 | -9
SMILES | Mcl1 Bid PPI | eIF4E-4G inh | Mcl-1 Bim block | NCF1 inh | 14-3-3 Bad PPI | Mcl1 Noxa PPI
COc1ccc2nc(C)cc(SCC(=O)N/N=C/c3ccccc3)c2c1 | 8 | -1 | -4 | 20 | 24 | -14
Cc1nc(COc2ccccc2Cl)sc1-c1ccnc(N)n1 | 55* | -1 | . | -10 | 17 | -5
COc1ccc(CN(CCN2CCOCC2)C(=O)c2c(F)cccc2F)cc1OC | -11 | -3 | 0 | -10 | 80* | 9
CC(=O)N(C1=C(O)c2ccccc2C(=O)C1=O)C1CCCCC1 | -5 | 2 | 0 | -12 | 59 | 15
CCOC(=O)c1cc(NC(=O)Nc2ccccn2)c(C)nc1C | -6 | 4 | 1 | -2 | -6 | 14
C=CCOc1ccc2cccc(/C=N/NC(=O)c3cc4cc([N+](=O)[O-])ccc4s3)c2c1 | -8 | -16 | 0 | 41* | 17 | -4
Cc1ccc(NC(=O)c2ccc3ncsc3c2)cc1S(=O)(=O)N(C)C | 67* | 0 | . | 0 | 38 | 48
Cc1ccc(C(NC(=O)N2CCOCC2)=C(Cl)Cl)cc1F | -33 | 3 | 0 | 42* | -2 | -1
Cc1ccccc1NC(=O)c1ccc(Cn2cc([N+](=O)[O-])cn2)o1 | -17 | 1 | 0 | -3 | -12 | 9
Cc1nc(-c2ccccc2)sc1C(=O)CSc1ccc(Cl)cc1 | 4 | -10 | -3 | -14 | -2 | 64*
Cc1ccc(S(=O)(=O)Nc2ccc(N(C)C)cc2)cc1 | -3 | 12 | 0 | 6 | 6 | 73*
COc1ccccc1Oc1ccc2c(c1)C(=O)N(c1cccc3ncccc13)C2=O | 19 | 10 | 11 | 36* | -8 | 16
CCOC(=O)C1C(C(=O)NN)C1C(=O)Nc1ccccc1 (stereo not given) | -4 | -1 | 0 | 0 | -10 | 8
CCOC(=O)C1CCN(Cc2ccc(F)cc2F)CC1 | 15 | 1 | 3 | -5 | 76* | 6
